Screens from PubChem BioAssay.
An excerpt weighted towards active compounds, which were near 2.5% of everything screened.
F508del corr: correctors of CFTR F508del function in bronchial epithelial cells; CFBE cells, YFP halide quenching; stimulated with forskolin plus potentiator P3; % fluorescence drop versus neutral controls; activity (quench increase), % at 7.58 µM; actives 0.36% (n = 350,000); AID 720511;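 active = mean added fluorescence quench of at least 8% versus neutral control, with both replicates also reaching 8%; inconclusive = only one of the mean or replicate conditions met; inactive = mean below 8% and not both replicates reaching 8%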;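 also: cells transiently co-express mutant CFTR-F508del with the halide-sensitive YFP; corrector assay measuring rescue of mutant channel to the surface after 24 h compound exposure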
PAX8 inh HTS: PAX8 transcriptional activity inhibition | inhibition, % at 12.6 µM | RMG-I TPO-luciferase reporter, SteadyGlo, 24 h | actives 1.2% (n = 360,000);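 active = mean replicate inhibition at least 60% with every replicate also reaching 60%; inconclusive = only one of the two criteria is met; inactive = mean below 60% and not all replicates reaching 60%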;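 also: luciferase light reporting Pax8 driven TPO promoter activity; plate controls were median of neutral control wells for no effect and mitoxantrone controls for full effect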
FXN GAA850 act: increases GAA850 frataxin promoter reporter activity. HEK293 lucGAA850 FXN promoter luciferase reporter, 24 h; percent of 10 µM SAHA response. activation, % at 6 µM. actives 0.56% (n = 360,000);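 active = activation above the average of all compounds screened plus 3 SD, cutoff fixed separately per campaign, cut at about 7.5% in these data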;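 also: 0% = DMSO wells and 100% = 10 µM SAHA wells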
EWS-Fli block: inhibitors of EWS/Fli oncoprotein transcriptional activity | A673 NR0B1-luciferase reporter, viability-normalised | actives 0.67% (n = 350,000) | inhibition, % at 12.6 µM;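 active = mean inhibition of at least 50% after viability correction, with every replicate also passing that limit; inconclusive = mean reaches 50% but only one of two replicates passes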;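 also: firefly luciferase signal divided by Alamar Blue viability fluorescence both relative to DMSO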
Env fusion inh: inhibitors of HIV Env-mediated cell fusion; HeLa-JRFL Env/CEM21 cell fusion, luciferase; AID 651610; inhibition, % at 12.3 µM; actives 1.1% (n = 360,000);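 active = mean replicate inhibition score of at least 50 and every replicate individually at or above 50; inconclusive = only one of the two criteria met; inactive = mean below 50 and not all replicates reaching 50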;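 also: 0% = plate neutral controls and 100% = maraviroc near 300 nM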
GAA30 counter: counter-screen for GAA850 frataxin promoter activators: GAA30 promoter activation; shares compounds with FXN GAA850 act; HEK293 lucGAA30 FXN promoter luciferase, 24 h; DMSO = 0%, 5 µM ipriflavone = 100%; activation, % at 6 µM; actives 66% (n = 1,900); AID 588350;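 active = mean activation above the mean of solvent-only control wells plus 3 SD, cut at about 22% in these data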;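 also: counterscreen of GAA850 promoter hits where activity marks nonselective or luminescence artifacts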
GAA850 confirm: confirmation of GAA850 frataxin (FXN) promoter activators; shares compounds with FXN GAA850 act; HEK293 lucGAA850 FXN promoter luciferase reporter, 24 h; 100% = activation by SAHA; activation, % at 6 µM; actives 86% (n = 1,900);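 active = mean activation above a set limit taken from the primary screen, cut at about 8% in these data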;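 also: 0% = DMSO wells and 100% = 10 µM SAHA wells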
* hit, by the source's call; ? = inconclusive; . = not tested or not shown; [ ] = another dose, or the depositor's remark.

SMILES	F508del corr	PAX8 inh HTS	FXN GAA850 act	EWS-Fli block	Env fusion inh	GAA30 counter	GAA850 confirm
COc1ccc(-c2nc(Cn3c(SCc4cccc(F)c4)nc4ccncc43)c(C)o2)cc1OC	-1.2	-2.3	12.5*	3.4	14.5	18.9	3.9
C[C@H](CO)N1C[C@H](C)[C@H](CN(C)C(=O)Nc2ccc(C(F)(F)F)cc2)OCCCC[C@H](C)Oc2ccc(NS(=O)(=O)c3ccc(Cl)cc3)cc2C1=O	-0.3	57.2	.	-4.3	29.0[16.7 µM]	.	.
NS(=O)(=O)c1ccc(Oc2ccc(S(N)(=O)=O)cc2)cc1	2.1	0.1	-1.4	-0.8	-9.7	.	.
Cn1c(CCN2CCCCC2)nc2cc(NC(=O)COc3ccc(Cl)cc3)ccc21	-0.1	37.3	0.6	1.4	7.2	.	.
O=Cc1sc(Nc2ccccc2)nc1Cl	1.5	-16.2	-0.1	-13.2	-13.0	.	.
Cc1[nH]c2ccccc2c1SCc1ccccc1	1.2	5.7	15.4*	-13.2	-15.4	12.8	7.3
C=C(C)C(=O)Oc1ccc(N=Nc2ccc(C)cc2)ccc1=O	3.4	-69.0	10.5*	0.6	-9.0	59.0*	40.4*
CC(C)C(=O)N1CCN(c2ccc(NC(=O)c3ccc(Br)o3)cc2)CC1	.	-13.8	1.4	.	-33.8	.	.
O=C(c1ccccc1)c1cc2cc(Cl)ccc2[nH]1	3.4	-90.0	8.3*	-75.7	-33.7	86.8*	35.4*
CC(C)C[C@@]12C(=O)N(c3cccc(Br)c3)C(=O)N1[C@H](c1ccc(F)cc1)[C@@H]1C(=O)N(C3CCCCC3)C(=O)[C@@H]12	5.2	8.9	10.7*	-0.1	103.8*	16.7	10.0*
Cc1c(C(=O)NCC2CCCO2)sc2nc(-c3ccc(F)cc3)cn12 (centres undefined)	0.7	-46.5	16.9*	-23.0	-3.3	60.6*	20.7*
O=C1NCCN1Cc1ccccc1	.	.	8.6*	.	7.4	20.2	5.3
Cc1noc(C)c1S(=O)(=O)N(C)C[C@@H]1OCCCC[C@@H](C)Oc2ccc(NC(=O)Cc3ccccc3)cc2C(=O)N([C@@H](C)CO)C[C@H]1C	0.5	-6.4	.	6.3	-38.7[16.7 µM]	.	.
Cc1ccc(C)c(-c2ccc(=O)n(Cc3cccc(Br)c3)n2)c1	1.8	-11.5	8.3*	-3.9	12.5	11.3	6.5
C/C(=N/NC(=O)c1ccc(Br)o1)C(C)C	-0.9	23.0	9.1*	4.8	.	15.8	7.0
COc1ccc(N2C(=O)C3C(C2=O)C(C(=O)c2ccc(Cl)cc2)N2CCCC32)cc1 (centres undefined)	0.9	24.3	8.4*	3.0	-64.3	11.0	3.7
CCOC(=O)c1c(CN2CCCCC2)n(C)c2cc(Br)c(O)c(CN(C)C)c12	.	.	-0.5	.	.	.	.
CCOC(=O)c1c(CSc2ccc(C)cc2)n(C)c2cc(Br)c(O)c(CN(C)C)c12	0.5	30.9	11.4*	2.0	86.8*	14.2	14.7*
NC(=O)C1CC(=O)N(c2ccc(OCc3ccc(Cl)cc3)cc2)C1 (centres undefined)	-0.6	-85.4	8.3*	-95.7	-29.4	74.4*	25.5*
CCOC(=O)[C@@H]1[C@H]2COc3ccc(Br)cc3[C@@H]2N2C(=O)N(c3cccc(Cl)c3)C(=O)[C@@]12C	3.5	16.1	9.9*	27.9	12.2	-8.5	0.1
C[C@@H]1CCCCO[C@@H](CN(C)S(=O)(=O)c2ccccc2)[C@H](C)CN([C@@H](C)CO)C(=O)c2cc(NS(=O)(=O)c3ccc(Cl)cc3)ccc2O1	0.2	41.4	.	3.3	-31.9[16.7 µM]	.	.
C#CC[N+]1(CC#Cc2ccccc2)CCCCC1	2.6	0.1	1.4	9.2	1.5	.	.
COc1cccc(-n2cnc3sc(C)c(C)c3c2=O)c1	.	.	9.3*	.	.	59.3*	23.7*
Cc1ccc(C(O)P(=O)(OCCC(C)C)c2ccc(N(C)C)cc2)cc1 (centres undefined)	-4.5	-3.6	-0.8	4.6	20.1	.	.
O=C(Nc1ccc(Cl)cc1)N[C@H]1CC[C@H](CCn2cc(C3(O)CCCC3)nn2)O[C@H]1CO	-1.2	13.0	.	-9.8	5.1[16.7 µM]	.	.
SMILES	F508del corr	PAX8 inh HTS	FXN GAA850 act	EWS-Fli block	Env fusion inh	GAA30 counter	GAA850 confirm
Cc1ccc2[nH]c3c(c2c1)CN(C(=O)CN1CCN(c2cccc(C)c2C)CC1)CC3	.	.	-1.7	.	.	.	.
CC(C)OP(=O)(c1ccc(N(C)C)cc1)C(O)c1ccc(C(C)C)cc1 (centres undefined)	0.7	-12.6	11.5*	2.1	73.9*	29.2*	13.2*
COC(=O)[C@H](Cc1ccccc1)N1C(=O)O[C@@H](Cc2ccccc2)[C@H]1/C=C/C1CC1	0.5	14.0	.	16.4	18.5[16.7 µM]	.	.
COc1ccccc1Nc1nc(Cl)c(C=O)s1	1.8	-56.7	11.5*	-10.7	-13.9	52.7*	46.8*
CNC[C@H]1OCCCC[C@H](C)Oc2ccc(NS(=O)(=O)c3c(C)noc3C)cc2C(=O)N([C@H](C)CO)C[C@H]1C	0.7	-16.7	.	-84.0	2.9[16.7 µM]	.	.
O=C(Nc1ccc(Cl)cc1)Nc1cccnc1	-1.6	.	8.4*	-57.9	.	63.0*	20.9*
Cc1ccc2nc(C(F)(F)F)c(C#N)c(N)c2c1	1.3	.	40.1*	10.8	.	79.4*	77.4*
Cc1cc(S(=O)(=O)Nc2ccc(C(=O)N3CCN(C(=O)c4ccco4)CC3)cc2)ccc1F	.	.	-1.1	.	4.3	.	.
CCC(=O)N[C@H]1C[C@@H]2O[C@H](CO)CC[C@@H]2O[C@@H]1CCc1ccc(-c2cccc(OC)c2)cc1	0.6	.	.	-4.0	.	.	.
COc1ccc2c3c([nH]c2c1)[C@H](CO)N(C(=O)c1ccncc1)CC31CN(C(=O)NC(C)C)C1	-0.1	.	.	-2.3	.	.	.
CC(=O)Nc1ccc(/C=N/Nc2nc3ccccc3s2)cc1	1.7	-146.9	8.7*	-12.2	-175.8	122.8*	35.9*
CC(C)c1ccc(N(C(=O)c2csnn2)C(C(=O)NC(C)(C)C)c2ccncc2)cc1 (centres undefined)	.	.	13.8*	.	.	114.8*	32.4*
CCN1CCN(c2nnc(-c3ccccc3)c3ccccc23)CC1	-1.1	-3.4	1.2	1.9	2.3	.	.
